# PubChem BioAssay (EPA / NIEHS)
# Values joined by “and” are separate entries in the source; they are usually repeats but may differ in a detail not shown here. Equal values may be shown once. The source holds several records for some structures; these can differ, active in one and inactive in another. Active and inactive are the calls of the source. How the source made its calls, unless noted: active means hit-call score of the fitted dose curve at least 0.9, where 1 is the maximum; inactive means score below 0.9.
# Tested on: not listed separately
# Assay: CCTE_Shafer_MEA_dev_per_network_spike_spike_percent: CCTE's Neural Network Formation Assay for Percent of Spikes in a Network Spike, Shafer Lab (AID 2284054)
# Procedure, shortened: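 Metric: fraction of spikes falling in a 0.05 s window at network-spike peaks. Recordings were made on days 5, 7, 9 and 12 and collapsed by trapezoidal AUC. Cultures were rat cortical neurons on MEA plates, dosed continuously from plating, re-dosed at media changes.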
Compound,AC50,outcome
CN(C)C(=S)SSC(=S)N(C)C,0.00821 µM (active),
CCCCOC(=O)c1ccccc1C(=O)OCCCC,,inactive
CCNc1nc(Cl)nc(NC(C)C)n1,,inactive
C=CCC1=C(C)C(OC(=O)C2C(C=C(C)C)C2(C)C)CC1=O (stereo unspecified),4.76 µM (active),inactive
C=CC1(C)OC(=O)N(c2cc(Cl)cc(Cl)c2)C1=O (stereo unspecified),,inactive
CCCCNC(=O)n1c(NC(=O)OC)nc2ccccc21,,inactive
COc1ccc(C(c2ccc(OC)cc2)C(Cl)(Cl)Cl)cc1,3.28 µM (active),
COC(=O)N(OC)c1ccccc1COc1ccn(-c2ccc(Cl)cc2)n1,157 nM (active) and 13.6 nM (active),
CCOc1cc(Oc2ccc(C(F)(F)F)cc2Cl)ccc1[N+](=O)[O-],13.2 µM (active),
CO/C=C(/C(=O)OC)c1ccccc1Oc1cc(Oc2ccccc2C#N)ncn1,1.83 µM (active) and 433 nM (active),
COP(N)(=O)SC (stereo unspecified),,inactive
Cc1ccc(-c2c(Cl)nc(C#N)n2S(=O)(=O)N(C)C)cc1,,inactive
CC(C)(C)c1ccc(CSc2cnn(C(C)(C)C)c(=O)c2Cl)cc1,0.00179 µM (active),
COP(=S)(OC)Oc1nc(Cl)c(Cl)cc1Cl,,inactive
CCCCNC(=O)OCC#CI,2.91 µM (active) and 1.17 µM (active),
CCCCC(CC)COC(=O)c1ccccc1C(=O)OCC(CC)CCCC (stereo unspecified),7.71 µM (active) and 22.4 µM (active),inactive
C=CCC1=C(C)[C@@H](OC(=O)[C@@H]2[C@@H](C=C(C)C)C2(C)C)CC1=O,,inactive
N#Cc1nn(-c2c(Cl)cc(C(F)(F)F)cc2Cl)c(N)c1S(=O)C(F)(F)F (stereo unspecified),4.41 µM (active),
Cc1c(F)c(F)c(COC(=O)C2C(/C=C(\Cl)C(F)(F)F)C2(C)C)c(F)c1F (stereo unspecified),1.45 µM (active),
CNC(=O)ON=CC(C)(C)SC,,inactive
CCOC(=O)CC(SP(=S)(OC)OC)C(=O)OCC (stereo unspecified),11 µM (active) and 3.69 µM (active),

# Tested on: DIO3 (gene 1735)
# Assay: CCTE_GLTED_hDIO3: CCTE's human Deiodinase 3 (DIO3) Inhibition Assay, Great Lakes Toxicology and Ecology Division (GLTED) Lab (AID 2284055; active means hit-call score of the fitted dose curve at least 0.9, where 1 is the maximum;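 on AC50: potency is for inhibition seen as loss of released iodide signal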)
# Procedure, shortened: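 Inhibition is read as reduced iodide release, measured spectrophotometrically by the Sandell-Kolthoff cerium/arsenic reaction. Adenovirus-expressed human DIO3 enzyme is exposed to chemical for 3 h, n=3 plates. Iodinated chemicals, nitrite, iron or thiocyanate may interfere.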
Compound,AC50,outcome
CN(C)C(=S)SSC(=S)N(C)C,43.1 µM (active),
CCNc1nc(Cl)nc(NC(C)C)n1,21.7 µM (active),
C=CCC1=C(C)C(OC(=O)C2C(C=C(C)C)C2(C)C)CC1=O (stereo unspecified),40.9 µM (active),
Fc1ccc(Oc2ccnc3cc(Cl)cc(Cl)c23)cc1,0.965 µM (active),
CCCN(CCC)c1c([N+](=O)[O-])cc(S(N)(=O)=O)cc1[N+](=O)[O-],160 µM (active),
Cc1ccc(-c2c(Cl)nc(C#N)n2S(=O)(=O)N(C)C)cc1,,inactive
Oc1ccccc1-c1ccccc1,89.4 µM (active),
N#Cc1nn(-c2c(Cl)cc(C(F)(F)F)cc2Cl)c(N)c1S(=O)C(F)(F)F (stereo unspecified),1.13 µM (active),
